Test results: publication PMC5349851, “Combinatorial bZIP dimers display complex DNA-binding specificity landscapes”

Experiments:
Test in all cases: SELEX-seq (CSI, HT-SELEX, round 3); SELEX-seq: 1x PBS (10 mM phosphate, 137 mM NaCl, 2.7 mM KCl) pH 7.6, 2.5 mM DTT, 50 ng/ul poly dI-dC, 0.1% BSA, 50 nM biotinylated bZIP (1:3 with partner for heterodimers), 100 nM library, room temperature, 1 h, 3 rounds; high values mean tight binding
Conditions in all cases: protein: recombinant;recombinant; copies: 1;1; dsDNA, one strand shown
ATF5;BATF2 = biological target: T1, ATF5;BATF2 (Homo sapiens;Homo sapiens, UniProt Q9Y2D1;Q8N1L9 199-275;8-85, |)
T1 sequence 1: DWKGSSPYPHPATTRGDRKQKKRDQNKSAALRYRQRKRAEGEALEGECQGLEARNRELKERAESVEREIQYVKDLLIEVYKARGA
T1 sequence 2: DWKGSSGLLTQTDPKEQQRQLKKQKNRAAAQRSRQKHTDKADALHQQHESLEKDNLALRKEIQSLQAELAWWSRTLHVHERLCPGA

NFE2;MAFG = NFE2;MAFG (Homo sapiens;Homo sapiens, UniProt Q16621;O15525 221-337;25-124, |)
NFE2L1;MAFG = NFE2L1;MAFG (Homo sapiens;Homo sapiens, UniProt Q14494;O15525 609-725;25-124, |)
HLF;HLF = biological target: T2, HLF;HLF (Homo sapiens;Homo sapiens, UniProt Q16534;Q16534 216-293;216-293, |)
T2 sequence 1: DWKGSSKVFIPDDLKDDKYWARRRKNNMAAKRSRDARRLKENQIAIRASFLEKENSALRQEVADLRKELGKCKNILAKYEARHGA
T2 sequence 2: T2 sequence 1

NFIL3;NFIL3 = biological target: T3, NFIL3;NFIL3 (Homo sapiens;Homo sapiens, UniProt Q16649;Q16649 64-134;64-134, |)
T3 sequence 1: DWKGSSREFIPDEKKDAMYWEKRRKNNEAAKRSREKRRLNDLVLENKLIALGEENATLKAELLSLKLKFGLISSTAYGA
T3 sequence 2: T3 sequence 1

MAFG;MAFG = MAFG;MAFG (Homo sapiens;Homo sapiens, UniProt O15525;O15525 25-124;25-124, |)
MAFB;FOSL1 = MAFB;FOSL1 (Homo sapiens;Homo sapiens, UniProt Q9Y5Q3;P15407 212-305;96-169, |)
MAFB;ATF5 = MAFB;ATF5 (Homo sapiens;Homo sapiens, UniProt Q9Y5Q3;Q9Y2D1 212-305;199-275, |)
ATF5;ATF6B = ATF5;ATF6B (Homo sapiens;Homo sapiens, UniProt Q9Y2D1;Q99941 199-275;316-391, |)
ATF5;CREBZF = biological target: T4, ATF5;CREBZF (Homo sapiens;Homo sapiens, UniProt Q9Y2D1;Q9NS37 199-275;195-272, |)
T4 sequence 1: T1 sequence 1
T4 sequence 2: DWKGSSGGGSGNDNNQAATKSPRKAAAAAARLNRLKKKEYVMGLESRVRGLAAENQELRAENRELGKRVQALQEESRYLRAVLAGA

NFE2;NFE2 = biological target: T5, NFE2;NFE2 (Homo sapiens;Homo sapiens, UniProt Q16621;Q16621 221-337;221-337, |)
T5 sequence 1: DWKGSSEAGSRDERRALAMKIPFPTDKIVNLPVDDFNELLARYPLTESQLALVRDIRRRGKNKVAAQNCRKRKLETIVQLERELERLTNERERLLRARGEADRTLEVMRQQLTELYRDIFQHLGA
T5 sequence 2: T5 sequence 1

ATF6;ATF6 = ATF6;ATF6 (Homo sapiens;Homo sapiens, UniProt P18850;P18850 297-371;297-371, |)
CREB3;CREB3 = biological target: T6, CREB3;CREB3 (Homo sapiens;Homo sapiens, UniProt O43889;O43889 141-221;141-221, |)
T6 sequence 1: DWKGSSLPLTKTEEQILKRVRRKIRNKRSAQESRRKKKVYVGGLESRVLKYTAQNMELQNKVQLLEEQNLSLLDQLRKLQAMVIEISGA
T6 sequence 2: T6 sequence 1

ATF5;CREB3L3 = biological target: T7, ATF5;CREB3L3 (Homo sapiens;Homo sapiens, UniProt Q9Y2D1;Q68CJ9 199-275;234-311, |)
T7 sequence 1: T1 sequence 1
T7 sequence 2: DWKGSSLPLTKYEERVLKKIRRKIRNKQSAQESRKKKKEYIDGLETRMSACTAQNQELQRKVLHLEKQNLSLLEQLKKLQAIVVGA

ATF6B;ATF6B = ATF6B;ATF6B (Homo sapiens;Homo sapiens, UniProt Q99941;Q99941 316-391;316-391, |)
CREB1;CREB1 = biological target: T8, CREB1;CREB1 (Homo sapiens;Homo sapiens, UniProt P16220;P16220 260-327;260-327, |)
T8 sequence 1: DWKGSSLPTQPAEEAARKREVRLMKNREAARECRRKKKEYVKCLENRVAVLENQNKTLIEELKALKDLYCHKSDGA
T8 sequence 2: T8 sequence 1

ATF6B;ATF6B, sequence (Q99941 other isoform, or with tags, fused parts or gaps |, chain 1 of 2): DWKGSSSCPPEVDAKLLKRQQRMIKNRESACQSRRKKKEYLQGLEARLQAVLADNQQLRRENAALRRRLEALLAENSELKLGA
ATF6B;ATF6B, sequence (Q99941 other isoform, or with tags, fused parts or gaps |, chain 2 of 2): as the sequence (Q99941 other isoform, or with tags, fused parts or gaps |, chain 1 of 2) above
ATF5;ATF6B, sequence (Q99941 other isoform, or with tags, fused parts or gaps |): as the sequence (Q99941 other isoform, or with tags, fused parts or gaps |, chain 1 of 2) above
MAFB;FOSL1, sequence (Q9Y5Q3 other isoform, or with tags, fused parts or gaps |, chain 1 of 2): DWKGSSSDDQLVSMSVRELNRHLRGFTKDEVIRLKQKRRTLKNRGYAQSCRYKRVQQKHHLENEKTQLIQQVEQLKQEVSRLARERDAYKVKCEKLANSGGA
MAFB;FOSL1, sequence (P15407 other isoform, or with tags, fused parts or gaps |, chain 2 of 2): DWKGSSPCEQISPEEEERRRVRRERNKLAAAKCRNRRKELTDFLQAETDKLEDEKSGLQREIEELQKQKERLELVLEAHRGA
ATF6;ATF6, sequence (P18850 other isoform, or with tags, fused parts or gaps |, chain 1 of 2): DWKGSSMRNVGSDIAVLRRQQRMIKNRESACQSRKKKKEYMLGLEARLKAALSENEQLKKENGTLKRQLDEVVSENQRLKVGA
ATF6;ATF6, sequence (P18850 other isoform, or with tags, fused parts or gaps |, chain 2 of 2): as the sequence (P18850 other isoform, or with tags, fused parts or gaps |, chain 1 of 2) above

| Sequence | binding signal (ATF5;BATF2) | binding signal (NFE2;MAFG) | binding signal (NFE2L1;MAFG) | binding signal (HLF;HLF) | binding signal (NFIL3;NFIL3) | binding signal (MAFG;MAFG) | binding signal (MAFB;FOSL1) | binding signal (MAFB;ATF5) | binding signal (ATF5;ATF6B) | binding signal (ATF5;CREBZF) | binding signal (NFE2;NFE2) | binding signal (ATF6;ATF6) | binding signal (CREB3;CREB3) | binding signal (ATF5;CREB3L3) | binding signal (ATF6B;ATF6B) | binding signal (CREB1;CREB1) |
| --- | --- | --- | --- | --- | --- | --- | --- | --- | --- | --- | --- | --- | --- | --- | --- | --- |
| ATGATGCAAT | 0.02 relative CSI intensity (max = 1) | 0.0058 relative CSI intensity (max = 1) | 0.00579 relative CSI intensity (max = 1) | 0.0587 relative CSI intensity (max = 1) | 0.107 relative CSI intensity (max = 1) | 0.00357 relative CSI intensity (max = 1) | 0.00125 relative CSI intensity (max = 1) | 0.00407 relative CSI intensity (max = 1) | 0.0122 relative CSI intensity (max = 1) | 0.00335 relative CSI intensity (max = 1) |  |  |  |  |  |  |
| ATGACGCAAT | 0.0275 relative CSI intensity (max = 1) | 0.00814 relative CSI intensity (max = 1) | 0.00759 relative CSI intensity (max = 1) | 0.245 relative CSI intensity (max = 1) | 0.224 relative CSI intensity (max = 1) |  | 0.00163 relative CSI intensity (max = 1) | 0.00342 relative CSI intensity (max = 1) | 0.00498 relative CSI intensity (max = 1) | 0.0123 relative CSI intensity (max = 1) | 0.0016 relative CSI intensity (max = 1) | 0.00207 relative CSI intensity (max = 1) | 0.00195 relative CSI intensity (max = 1) |  |  |  |
| CCTGACGTCA | 0.0163 relative CSI intensity (max = 1) | 0.00227 relative CSI intensity (max = 1) |  |  | 0.00977 relative CSI intensity (max = 1) |  | 0.0285 relative CSI intensity (max = 1) | 0.0743 relative CSI intensity (max = 1) | 0.0183 relative CSI intensity (max = 1) | 0.0084 relative CSI intensity (max = 1) |  | 0.00545 relative CSI intensity (max = 1) | 0.0218 relative CSI intensity (max = 1) | 0.00229 relative CSI intensity (max = 1) | 0.00121 relative CSI intensity (max = 1) | 0.0218 relative CSI intensity (max = 1) |
| ATGACGTCAT | 0.86 relative CSI intensity (max = 1) | 0.0346 relative CSI intensity (max = 1) | 0.0138 relative CSI intensity (max = 1) | 0.205 relative CSI intensity (max = 1) | 0.344 relative CSI intensity (max = 1) | 0.0131 relative CSI intensity (max = 1) | 0.196 relative CSI intensity (max = 1) | 0.148 relative CSI intensity (max = 1) | 1 relative CSI intensity (max = 1) | 1 relative CSI intensity (max = 1) | 0.112 relative CSI intensity (max = 1) | 0.437 relative CSI intensity (max = 1) | 0.325 relative CSI intensity (max = 1) | 1 relative CSI intensity (max = 1) | 0.0846 relative CSI intensity (max = 1) | 0.577 relative CSI intensity (max = 1) |
| ATGACGGAAT |  |  | 0.00175 relative CSI intensity (max = 1) |  | 0.00935 relative CSI intensity (max = 1) | 0.00454 relative CSI intensity (max = 1) |  |  |  | 0.0025 relative CSI intensity (max = 1) |  |  |  |  |  |  |
| ATGACGTAAT | 0.174 relative CSI intensity (max = 1) | 0.00855 relative CSI intensity (max = 1) | 0.0021 relative CSI intensity (max = 1) | 0.728 relative CSI intensity (max = 1) | 0.7 relative CSI intensity (max = 1) | 0.0106 relative CSI intensity (max = 1) | 0.00946 relative CSI intensity (max = 1) | 0.0179 relative CSI intensity (max = 1) | 0.0108 relative CSI intensity (max = 1) | 0.0175 relative CSI intensity (max = 1) | 0.00452 relative CSI intensity (max = 1) | 0.0093 relative CSI intensity (max = 1) | 0.0113 relative CSI intensity (max = 1) | 0.00383 relative CSI intensity (max = 1) | 0.00248 relative CSI intensity (max = 1) | 0.00977 relative CSI intensity (max = 1) |
